Here are results for 11 compounds from ChEMBL document CHEMBL3988442, “University of Dundee, Small-Polar-MMV Screening Library” (2021).

For some of these results: Entries with a potency or affinity are not part of this list.

Common to all, as to design: scale not given: direction of the effect not stated beside the values
Assay [1] has as its target Protein translocase subunit SecA (Escherichia coli (strain K12)) (UniProt P10408). Nature of the assay: Assay to Identify E. coli SecA ATPase Inhibitors. Particulars: 30 µM. In kind it is functional.
Assay [2] has as its target T1, Ubiquitin-activating enzyme e1, putative (Leishmania donovani (strain BPK282A1)) (UniProt E9BSI1).
T1 sequence (whole entry): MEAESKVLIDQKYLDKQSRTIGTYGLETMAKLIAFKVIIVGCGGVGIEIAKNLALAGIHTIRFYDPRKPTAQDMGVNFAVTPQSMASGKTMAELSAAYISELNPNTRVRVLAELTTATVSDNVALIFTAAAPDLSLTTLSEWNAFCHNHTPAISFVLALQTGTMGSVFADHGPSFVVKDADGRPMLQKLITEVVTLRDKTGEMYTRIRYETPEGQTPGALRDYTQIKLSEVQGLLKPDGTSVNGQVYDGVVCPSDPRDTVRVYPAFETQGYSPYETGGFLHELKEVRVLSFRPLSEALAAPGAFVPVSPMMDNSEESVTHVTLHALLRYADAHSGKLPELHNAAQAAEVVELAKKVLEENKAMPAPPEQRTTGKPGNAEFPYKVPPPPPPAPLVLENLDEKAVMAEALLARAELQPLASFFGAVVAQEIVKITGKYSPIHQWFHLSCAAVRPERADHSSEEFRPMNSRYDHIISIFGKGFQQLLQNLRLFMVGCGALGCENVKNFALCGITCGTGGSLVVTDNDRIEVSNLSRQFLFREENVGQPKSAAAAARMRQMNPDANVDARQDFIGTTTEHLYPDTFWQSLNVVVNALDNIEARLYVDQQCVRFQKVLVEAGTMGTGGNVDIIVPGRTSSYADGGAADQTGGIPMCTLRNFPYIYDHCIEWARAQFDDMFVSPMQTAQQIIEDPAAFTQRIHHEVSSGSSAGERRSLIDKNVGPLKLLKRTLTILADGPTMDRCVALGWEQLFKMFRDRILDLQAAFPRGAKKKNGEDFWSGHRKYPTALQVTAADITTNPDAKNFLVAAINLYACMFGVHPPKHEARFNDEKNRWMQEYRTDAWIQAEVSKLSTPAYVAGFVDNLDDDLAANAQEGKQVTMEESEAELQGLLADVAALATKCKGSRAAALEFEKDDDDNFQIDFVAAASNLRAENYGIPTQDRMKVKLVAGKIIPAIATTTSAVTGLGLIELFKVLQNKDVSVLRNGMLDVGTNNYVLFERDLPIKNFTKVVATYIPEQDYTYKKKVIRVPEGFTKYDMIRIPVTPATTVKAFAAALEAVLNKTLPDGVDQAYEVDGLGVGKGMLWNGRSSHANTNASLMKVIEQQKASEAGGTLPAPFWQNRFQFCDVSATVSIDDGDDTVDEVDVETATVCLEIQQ
Nature of the assay: Leishmania donovani Ubiquitin Activating Enzyme (LdE1). Format: functional. Particulars: 30 µM.

The target of assay [3] is AMP-activated protein kinase, AMPK (Homo sapiens) (UniProt P54646+O43741+P54619+Q9UGJ0+Q9Y478+Q13131+Q9UGI9). Nature of the assay: AMP-dependent Kinase enzyme assay. An in vitro enzyme assay that detects ADP turnover that is directly proportional to AMPK activity. This uses naive AMPK that is activated during the assay with MK-8722. In kind it is functional. Particulars: 30 µM.

The target of assay [4] is Sialic acid-binding Ig-like lectin 9 (Homo sapiens) (UniProt Q9Y336). Nature of the assay: Hs-Siglec9 ALPHAscreen SOP 20170721. Particulars: 10 µM. A general note: In Alpha technology, singlet oxygen from a donor bead excites a nearby acceptor bead.
In the next assay the test system is Trypanosoma cruzi. Nature of the assay: Trypanosoma cruzi phosphomannomutase and mannose-1-phosphate guanylyltransferase assay. Format: functional. Particulars: 10 µM.
For assay [5], the target named is T2, Arginase-2, mitochondrial (Homo sapiens) (UniProt P78540).
T2 sequence (whole entry): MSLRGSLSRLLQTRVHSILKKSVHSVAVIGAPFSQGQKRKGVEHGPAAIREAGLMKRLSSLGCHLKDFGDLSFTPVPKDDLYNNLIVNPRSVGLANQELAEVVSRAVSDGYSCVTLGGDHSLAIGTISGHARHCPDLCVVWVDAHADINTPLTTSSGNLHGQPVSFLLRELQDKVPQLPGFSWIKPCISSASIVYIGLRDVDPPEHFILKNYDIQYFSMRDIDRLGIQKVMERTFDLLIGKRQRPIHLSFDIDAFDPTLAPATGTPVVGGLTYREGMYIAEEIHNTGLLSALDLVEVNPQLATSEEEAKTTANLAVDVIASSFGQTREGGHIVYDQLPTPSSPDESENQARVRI
Nature of the assay: in vitro enzyme assay to detect the production of urea directly proportional to the activity of Arginase II. Also: in the data most compounds retested in dose-response had high values. Format: functional. Particulars: 33.3 µM.

The target in assay [6] is T3, Proteasome subunit beta (Trypanosoma cruzi) (UniProt O96673).
T3 sequence (whole entry): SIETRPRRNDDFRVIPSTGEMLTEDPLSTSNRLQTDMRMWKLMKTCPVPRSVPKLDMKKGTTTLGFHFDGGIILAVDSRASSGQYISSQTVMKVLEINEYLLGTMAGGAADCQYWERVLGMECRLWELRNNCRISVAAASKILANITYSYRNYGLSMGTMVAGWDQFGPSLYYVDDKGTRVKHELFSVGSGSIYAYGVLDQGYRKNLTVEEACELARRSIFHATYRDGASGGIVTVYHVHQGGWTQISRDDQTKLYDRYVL
Nature of the assay: Trypanosoma cruzi proteasome chymotrypsin-like activity (TcProtChymo) assay. Also: in the data most compounds retested in dose-response had high values. Format: functional. Particulars: 9.37 µM.

The species named for a further assay is Homo sapiens. Nature of the assay: To identify inhibition of the IFN signalling (Jak-Stat) pathway via expression of an eGFP reporter gene under the control of an IFN-stimulated response element (ISRE) containing MxA promoter. Particulars: 30 µM. In kind it is functional. A general note: Reporter assays use an easily measured gene product as a stand-in for the process of interest.

The target in assay [7] is T4, Tyrosyl-tRNA synthetase, putative (Trypanosoma cruzi (strain CL Brener)) (UniProt Q4DSP6).
T4 sequence (whole entry): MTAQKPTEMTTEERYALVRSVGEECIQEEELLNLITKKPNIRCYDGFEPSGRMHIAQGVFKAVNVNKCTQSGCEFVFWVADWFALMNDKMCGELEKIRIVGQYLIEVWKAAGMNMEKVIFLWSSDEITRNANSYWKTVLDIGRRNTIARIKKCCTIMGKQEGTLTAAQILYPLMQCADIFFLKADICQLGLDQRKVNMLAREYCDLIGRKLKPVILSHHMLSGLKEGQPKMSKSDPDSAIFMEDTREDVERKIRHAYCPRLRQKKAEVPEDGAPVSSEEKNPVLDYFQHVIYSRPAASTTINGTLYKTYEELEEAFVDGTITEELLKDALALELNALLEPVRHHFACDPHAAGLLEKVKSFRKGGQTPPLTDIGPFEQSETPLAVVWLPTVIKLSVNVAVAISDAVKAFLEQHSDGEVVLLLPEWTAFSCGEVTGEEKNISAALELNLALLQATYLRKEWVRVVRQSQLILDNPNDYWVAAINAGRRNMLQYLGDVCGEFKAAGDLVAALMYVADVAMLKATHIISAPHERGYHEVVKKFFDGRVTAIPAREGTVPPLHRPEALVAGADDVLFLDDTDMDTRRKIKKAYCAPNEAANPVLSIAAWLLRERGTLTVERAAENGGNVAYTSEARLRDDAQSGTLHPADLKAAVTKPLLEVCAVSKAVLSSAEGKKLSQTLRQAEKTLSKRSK
Nature of the assay: Trypanosoma cruzi tyrosyl tRNA synthetase (TcYRS) _High Tyrosine SOP. Also: in the data most compounds retested in dose-response had high values. Format: functional. Particulars: 30 µM.

In assay [8] the target is T4, Tyrosyl-tRNA synthetase, putative (Trypanosoma cruzi (strain CL Brener)). Nature of the assay: Trypanosoma cruzi tyrosyl tRNA synthetase (TcYRS) SOP. Format: functional. Particulars: 30 µM.
For assay [9], the target named is Chromo domain-containing protein 1 (Saccharomyces cerevisiae (strain ATCC 204508 / S288c) (Baker's yeast)) (UniProt P32657). Nature of the assay: ScCHD-1 Enzyme Inhibition Assay. Also: in the data most compounds retested in dose-response had high values. Format: functional. Particulars: 30 µM.
Chromo domain-containing protein 1 (Saccharomyces cerevisiae (strain ATCC 204508 / S288c) (Baker's yeast)), sequence (P32657 whole entry, the tested form may be a part): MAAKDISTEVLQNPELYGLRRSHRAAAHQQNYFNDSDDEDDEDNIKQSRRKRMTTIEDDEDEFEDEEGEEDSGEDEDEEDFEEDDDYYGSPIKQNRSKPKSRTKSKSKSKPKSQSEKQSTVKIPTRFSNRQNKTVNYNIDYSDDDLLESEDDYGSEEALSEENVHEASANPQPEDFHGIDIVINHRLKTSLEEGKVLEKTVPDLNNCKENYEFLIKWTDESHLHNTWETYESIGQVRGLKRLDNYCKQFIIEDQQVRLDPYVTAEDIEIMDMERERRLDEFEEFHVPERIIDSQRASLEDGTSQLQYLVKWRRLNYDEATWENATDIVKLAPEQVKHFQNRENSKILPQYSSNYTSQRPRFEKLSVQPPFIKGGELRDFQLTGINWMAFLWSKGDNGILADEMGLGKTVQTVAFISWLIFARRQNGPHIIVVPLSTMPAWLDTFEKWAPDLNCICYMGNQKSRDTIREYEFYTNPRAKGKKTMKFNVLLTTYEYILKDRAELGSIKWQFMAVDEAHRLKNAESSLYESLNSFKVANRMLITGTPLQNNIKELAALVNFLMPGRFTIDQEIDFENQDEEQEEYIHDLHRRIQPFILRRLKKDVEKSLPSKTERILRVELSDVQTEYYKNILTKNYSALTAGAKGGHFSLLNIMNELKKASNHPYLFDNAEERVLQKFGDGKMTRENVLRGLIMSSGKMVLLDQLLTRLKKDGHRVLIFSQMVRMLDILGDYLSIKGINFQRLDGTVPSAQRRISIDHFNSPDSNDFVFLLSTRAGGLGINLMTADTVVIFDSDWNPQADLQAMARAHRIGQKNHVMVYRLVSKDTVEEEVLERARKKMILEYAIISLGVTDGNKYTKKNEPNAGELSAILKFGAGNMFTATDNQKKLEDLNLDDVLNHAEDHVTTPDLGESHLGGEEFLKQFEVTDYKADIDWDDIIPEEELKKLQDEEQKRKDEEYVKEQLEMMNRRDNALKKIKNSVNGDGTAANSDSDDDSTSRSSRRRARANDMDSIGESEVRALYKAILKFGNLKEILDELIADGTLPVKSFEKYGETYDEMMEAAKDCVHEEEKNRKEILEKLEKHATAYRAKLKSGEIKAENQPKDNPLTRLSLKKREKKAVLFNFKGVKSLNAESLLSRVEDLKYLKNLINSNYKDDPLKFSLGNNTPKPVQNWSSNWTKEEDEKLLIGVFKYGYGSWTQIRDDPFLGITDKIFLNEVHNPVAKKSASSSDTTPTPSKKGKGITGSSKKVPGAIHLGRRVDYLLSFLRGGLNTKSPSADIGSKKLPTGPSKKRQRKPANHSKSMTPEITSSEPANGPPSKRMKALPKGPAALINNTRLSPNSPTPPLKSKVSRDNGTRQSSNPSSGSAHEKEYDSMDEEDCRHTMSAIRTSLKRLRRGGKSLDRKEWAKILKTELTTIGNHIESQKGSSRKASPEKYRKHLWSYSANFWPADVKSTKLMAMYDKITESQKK

Protein translocase subunit SecA (Escherichia coli (strain K12)), sequence (P10408 whole entry): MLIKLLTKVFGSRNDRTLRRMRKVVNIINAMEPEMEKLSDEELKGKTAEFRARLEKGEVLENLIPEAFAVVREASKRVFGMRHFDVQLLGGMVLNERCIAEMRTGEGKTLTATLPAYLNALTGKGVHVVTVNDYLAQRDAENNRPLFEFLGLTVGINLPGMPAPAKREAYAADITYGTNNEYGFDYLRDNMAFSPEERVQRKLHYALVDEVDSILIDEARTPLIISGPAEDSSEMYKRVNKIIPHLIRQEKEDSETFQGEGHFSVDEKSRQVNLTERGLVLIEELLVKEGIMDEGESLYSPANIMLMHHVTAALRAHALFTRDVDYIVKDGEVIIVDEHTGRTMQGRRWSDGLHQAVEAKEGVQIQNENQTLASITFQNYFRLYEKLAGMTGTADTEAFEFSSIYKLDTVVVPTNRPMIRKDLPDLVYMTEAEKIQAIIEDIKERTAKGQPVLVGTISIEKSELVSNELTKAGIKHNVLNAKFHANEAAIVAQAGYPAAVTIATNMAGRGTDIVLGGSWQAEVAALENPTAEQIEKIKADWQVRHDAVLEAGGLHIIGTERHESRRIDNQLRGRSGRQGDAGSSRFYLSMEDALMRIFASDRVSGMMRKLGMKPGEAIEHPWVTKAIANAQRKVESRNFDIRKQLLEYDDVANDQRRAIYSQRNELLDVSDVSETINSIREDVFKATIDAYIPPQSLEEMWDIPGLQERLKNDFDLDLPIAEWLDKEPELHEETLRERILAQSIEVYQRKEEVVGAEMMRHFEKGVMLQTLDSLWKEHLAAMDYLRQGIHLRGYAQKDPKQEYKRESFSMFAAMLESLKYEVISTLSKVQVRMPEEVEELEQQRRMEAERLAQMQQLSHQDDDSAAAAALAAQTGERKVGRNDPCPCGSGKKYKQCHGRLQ
Sialic acid-binding Ig-like lectin 9 (Homo sapiens), sequence (Q9Y336 whole entry): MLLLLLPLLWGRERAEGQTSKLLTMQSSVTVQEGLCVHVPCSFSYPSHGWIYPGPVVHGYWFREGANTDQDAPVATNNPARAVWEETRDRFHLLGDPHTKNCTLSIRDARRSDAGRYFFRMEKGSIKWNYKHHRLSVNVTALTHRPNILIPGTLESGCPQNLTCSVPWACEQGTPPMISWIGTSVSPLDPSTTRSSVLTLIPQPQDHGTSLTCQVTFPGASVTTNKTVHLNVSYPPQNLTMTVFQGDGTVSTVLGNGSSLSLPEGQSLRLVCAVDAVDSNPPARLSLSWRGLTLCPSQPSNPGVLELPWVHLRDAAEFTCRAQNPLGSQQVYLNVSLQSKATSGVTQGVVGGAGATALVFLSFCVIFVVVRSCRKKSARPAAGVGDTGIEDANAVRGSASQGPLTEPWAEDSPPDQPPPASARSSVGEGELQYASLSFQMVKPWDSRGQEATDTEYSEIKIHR

For `Cc1nn(CC(C)C)c(N(C)C)c1CNCc1cc2ccccc2[nH]1`, the Percent Effect in [1] was -3.68%; in assay [2] it was 10.8%; in assay [3] it was -5.31%; in assay [4] it was 5.12%; in the assay on Trypanosoma cruzi, -2.17%; in assay [5], -3.21%. In addition, the Percent Effect in [6] is 5.77%; in the assay filed under Homo sapiens, 2.34%; in assay [7], 13.3%; in assay [8], 16.1%; in assay [9] it was -8.01%.

As to `O=S(=O)(Cc1ccccc1F)NCCCN1CCCCC1`, the Percent Effect in assay [1] is -5.56%; in assay [2], 2.67%; in assay [3], -0.488%; in assay [4], 18.2%; in the assay with Trypanosoma cruzi it was 1.66%; in assay [5], -1.04%. The Percent Effect is 3.49% in [6]; -24.3% in the assay filed under Homo sapiens; 1.64% in assay [7]; 1.24% in [8]; -4.29% in [9].

As to `CS(=O)(=O)N[C@@H]1CCO[C@]2(CCN(C(=O)C3=CCCC3)C2)C1`, the Percent Effect in [1] is -2.88%; in assay [2], 13.5%; in assay [3] it was 3.79%; in assay [4], -4.46%; in the assay on Trypanosoma cruzi, -2.25%; in assay [5], 14.3%. The Percent Effect in assay [6] was 23.2%; in the assay listed under Homo sapiens, -15.3%; in [7], 5.41%; in [8], 12.8%; in assay [9] it was -3.57%.

For the compound `O=C(c1ccccn1)N1CCc2c(nc(N3CCCC3)[nH]c2=O)C1`, the Percent Effect is -7.12% in assay [1]; 12.2% in assay [2]; 0.895% in assay [3]; 26.1% in [4]; 0.198% with Trypanosoma cruzi; -3.48% in assay [5]. In addition, the Percent Effect in assay [6] is 7.64%; in the assay filed under Homo sapiens, 10.1%; in [7], 3.23%; in assay [8], 11.7%; in assay [9], -17.3%.

`CN(CC1CCCCO1)C(=O)c1ccnc(OC2CCC2)c1` (stereo unspecified): the Percent Effect was 3.17% in assay [1]; 0% in [2]; -6.16% in assay [3]; 1.71% in [4]; 6.18% with Trypanosoma cruzi; 10.9% in assay [5]. For the same compound, the Percent Effect in assay [6] was 8.62%; in the assay listed under Homo sapiens it was 29.6%; in [7] it was -1.59%; in assay [8], 0%; in assay [9] it was -2.67%.

As for `CC(C)c1nccn1C1CCCN(C(=O)c2ccc3[nH]nnc3c2)C1` (stereo unspecified), the Percent Effect is -8.55% in assay [1]; 7.79% in [2]; -5.52% in [3]; -4.53% in assay [4]; 9.89% in the assay on Trypanosoma cruzi; -1.05% in [5]. Also, the Percent Effect in [6] was 19%; in the assay listed under Homo sapiens, -2.41%; in assay [7], 4.76%; in assay [8] it was 11.8%; in assay [9], -22.9%.

`COCC1c2c(cnn2C)CCN1Cc1ccc(F)cc1` (stereo unspecified): the Percent Effect in assay [1] was -4.38%; in assay [2] it was -2.7%; in [3], 1.18%; in [4], -3.56%; with Trypanosoma cruzi, -2.93%; in assay [5] it was 1.25%. Besides, the Percent Effect is 5.66% in [6]; -1.22% in the assay listed under Homo sapiens; 5.94% in assay [7]; 8.54% in [8]; 2.82% in [9].

As for `Cc1ccc(C(=O)NS(=O)(=O)c2cc(Cl)ccc2Cl)c(=O)[nH]1`, the Percent Effect in assay [1] was -2.59%; in assay [2], 5.41%; in assay [3], -4.48%; in assay [4] it was 13.3%; with Trypanosoma cruzi it was 4.18%; in assay [5], -2.4%. The Percent Effect was 4.67% in assay [6]; 32% in the assay filed under Homo sapiens; 5.94% in [7]; 23.2% in [8]; -3.61% in assay [9].

Turning to `CSCC(CCO)NC(=O)Nc1cc(C)ccc1C` (stereo unspecified), the Percent Effect is -3.37% in assay [1]; 2.74% in [2]; 0.417% in assay [3]; -7.14% in [4]; -7.83% in the assay on Trypanosoma cruzi; 4.09% in assay [5]. For the same compound, the Percent Effect in assay [6] is 15.3%; in the assay filed under Homo sapiens, 5.34%; in assay [7], 1.07%; in assay [8], 5%; in [9], -3.27%.

On to `CCOCC(O)CN1CCN(C(=O)CC(C)C)CC1` (stereo unspecified), for which the Percent Effect is -3.57% in assay [1]; 16.2% in assay [2]; -2.25% in [3]; 3.53% in [4]; -4.62% in the assay with Trypanosoma cruzi; 0.401% in assay [5]. In addition, the Percent Effect is 7.39% in assay [6]; 12.1% in the assay filed under Homo sapiens; 2.46% in assay [7]; 11.1% in assay [8]; -7.14% in assay [9].

Turning to `CCOc1ccc(C(=O)NS(=O)(=O)c2cncc(Br)c2)cc1OC`, the Percent Effect was -4.35% in assay [1]; 13.5% in assay [2]; -8.62% in [3]; 34.9% in assay [4]; 10.6% in the assay with Trypanosoma cruzi; 3.81% in assay [5]. Also, the Percent Effect in [6] was 0.517%; in the assay filed under Homo sapiens, 2.53%; in [7] it was 3.7%; in [8] it was 9.76%; in assay [9], -13.3%.
